From PubChem BioAssay AID1159580 (chemical genetic matrix, 2015)
Out of some 5,500 compounds screened, about 2,000 (36%) were called active. Not shown: some 18% with an inconclusive outcome. Rule as the data show it: active = normalized growth mostly below about 0.91 (no sharp cut-off); inconclusive = no clear call, values can overlap the other calls; inactive = mostly above about 0.92. The list shows a part of the results.

Assay: chemical genetic growth profiling, strain panel (AID 1159580);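 also: tested at 20 µM; growth read once vehicle control cultures reached saturation at 30 °C; 1 = growth at the plate median or of vehicle wells; lower values mean less growth of the strain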
Conditions: growth OD

Measured: normalized growth

O=C(O)C1c2ccccc2Oc2ccccc21
inactive: S. cerevisiae deletion strains, locus YAL013W, strain DEP1, stronger effect = lower value 0.999 | S. cerevisiae deletion strains, locus YBR229C, strain ROT2, stronger effect = lower value 0.993 | S. cerevisiae deletion strains, locus YCL061C, strain MRC1, stronger effect = lower value 0.99 | S. cerevisiae deletion strains, locus YDL101C, strain DUN1, stronger effect = lower value 1 | S. cerevisiae deletion strains, locus YDL134C, strain PPH21, stronger effect = lower value 1 | S. cerevisiae deletion strains, locus YDR150W, strain NUM1, stronger effect = lower value 0.962 | S. cerevisiae deletion strains, locus YEL061C, strain CIN8, stronger effect = lower value 0.996 | S. cerevisiae deletion strains, locus YGR078C, strain PAC10, stronger effect = lower value 0.984 | S. cerevisiae deletion strains, locus YHR030C, strain SLT2, stronger effect = lower value 0.987 | S. cerevisiae deletion strains, locus YHR087W, strain rtc3, stronger effect = lower value 0.971 | S. cerevisiae deletion strains, locus YJL187C, strain SWE1, stronger effect = lower value 0.992 | S. cerevisiae deletion strains, locus YJR043C, strain POL32, stronger effect = lower value 1 | S. cerevisiae deletion strains, locus YJR075W, strain HOC1, stronger effect = lower value 0.975 | S. cerevisiae deletion strains, locus YLR039C, strain RIC1, stronger effect = lower value 0.984 | S. cerevisiae deletion strains, locus YLR058C, strain SHM2 (second series), stronger effect = lower value 0.998 | S. cerevisiae deletion strains, locus YLR085C, strain ARP6, stronger effect = lower value 0.969 | S. cerevisiae deletion strains, locus YLR262C, strain YPT6, stronger effect = lower value 1 | S. cerevisiae deletion strains, locus YML094W, strain GIM5, stronger effect = lower value 1.03 | S. cerevisiae deletion strains, locus YMR219W, strain ESC1, stronger effect = lower value 0.989 | S. cerevisiae deletion strains, locus YMR263W, strain SAP30, stronger effect = lower value 1.01 | S. cerevisiae deletion strains, locus YNL128W, strain TEP1, stronger effect = lower value 1.01 | S. cerevisiae deletion strains, locus YNL153C, strain GIM3, stronger effect = lower value 0.983 | S. cerevisiae deletion strains, locus YNL298W, strain CLA4 (second series), stronger effect = lower value 0.993 | S. cerevisiae deletion strains, locus YNL322C, strain KRE1, stronger effect = lower value 0.976 | S. cerevisiae deletion strains, locus YNR030W, strain Alg12, stronger effect = lower value 1.01 | S. cerevisiae deletion strains, locus YPL055C, strain LGE1, stronger effect = lower value 0.964 | S. cerevisiae deletion strains, locus YPL241C, strain CIN2, stronger effect = lower value 0.971 | S. cerevisiae deletion strains, locus YPR135W, strain CTF4, stronger effect = lower value 1.03 | S. cerevisiae strains, strain wild type, stronger effect = lower value 1.01
